Reference: the supplement of paper PMC12494721
Structures can show the parent of a compound that is named as a salt.

Key:
Conditions in all cases: 20 µM; incubation time: 27 h, anaerobic, 37 °C;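 for the amine columns active = adjusted P below 0.05 in both replicates with a change the same way and a mean fold change under 0.8 or over 1.25; inactive = the rest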
[1] = test system: Clostridium sporogenes DSM 1664; test: growth (OD595) fold change vs plate DMSO controls (fold change (ratio)); higher = more growth
How it was run: (§1)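 Anaerobic 27 h, 37 °C mGAM 96-well cultures were shaken, then read for absorbance at 595 nm. Values were blank-subtracted and corrected for compound background using 20 µM compound solutions in water. A calibration factor of 5 converted them to OD. Growth is the fold change versus the median of plate DMSO controls. Fold changes above 1.5 were set to NA, and values are the mean of 2 biological replicates.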

Escherichia coli IAI1 [2] = test: as above
How it was run: as §1

[3] = test system: Klebsiella aerogenes DSM 30053; test: as above
How it was run: as §1

[4] = test system: Ruminococcus gnavus DSM 108212; test: as above
How it was run: as §1

[5] = test system: Klebsiella aerogenes DSM 30053; test: fold change of Histamine concentration vs plate DMSO controls (fold change (ratio)); higher = more amine produced, active = hit call of the paper (significant change in both replicates, either direction)
How it was run: (§2)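 Anaerobic mGAM cultures of four gut bacterial strains were grown at 37 °C for 27 h in 80 µL wells, starting at OD 0.1 before 1:1 dilution. Compounds were at 20 µM final (sweeteners 50 µM). Whole cultures were extracted with cold acetonitrile/methanol containing 0.1% formic acid and centrifuged. Amines were quantified by LC–triple-quadrupole MS (dynamic MRM) against external calibration curves and drift-corrected within batch. Each value is the fold change versus plate DMSO controls, averaged over 2 biological replicates.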

[6] = test system: Clostridium sporogenes DSM 1664; test: fold change of Tryptamine concentration vs plate DMSO controls (fold change (ratio)); higher = more amine produced, active = hit call of the paper (significant change in both replicates, either direction)
How it was run: as §2

[7] = test system: Ruminococcus gnavus DSM 108212; test: as above
How it was run: as §2

Escherichia coli IAI1 [8] = test: fold change of Putrescine concentration vs plate DMSO controls (fold change (ratio)); higher = more amine produced, active = hit call of the paper (significant change in both replicates, either direction)
How it was run: as §2

[9] = test system: Klebsiella aerogenes DSM 30053; test: as above
How it was run: as §2

Escherichia coli IAI1 [10] = test: fold change of Cadaverine concentration vs plate DMSO controls (fold change (ratio)); higher = more amine produced, active = hit call of the paper (significant change in both replicates, either direction)
How it was run: as §2

[11] = test system: Klebsiella aerogenes DSM 30053; test: as above
How it was run: as §2

[12] = test system: Ruminococcus gnavus DSM 108212; test: fold change of 2-Phenylethylamine concentration vs plate DMSO controls (fold change (ratio)); higher = more amine produced, active = hit call of the paper (significant change in both replicates, either direction)
How it was run: as §2

Compound | growth [1] | growth (Escherichia coli IAI1 [2]) | growth [3] | growth [4] | fold change of Histamine concentration [5] | fold change of Tryptamine concentration [6] | fold change of Tryptamine concentration [7] | fold change of Putrescine concentration (Escherichia coli IAI1 [8]) | fold change of Putrescine concentration [9] | fold change of Cadaverine concentration (Escherichia coli IAI1 [10]) | fold change of Cadaverine concentration [11] | fold change of 2-Phenylethylamine concentration [12]
COc1ccccc1N [o-Anisidine] | 1.07 | 1.04 | 0.996 | 1.01 | 1.03 (inactive) | 1.08 (inactive) | 1 (inactive) | 1 (inactive) | 0.983 (inactive) | 0.947 (inactive) | 0.997 (inactive) | 1.01 (inactive)
Cc1cccc(C)c1NC1=NCCCS1 [Xylazine] | 1.16 | 0.985 | 0.959 | 0.87 | 1.09 (inactive) | 1.01 (inactive) | 1 (inactive) | 1.03 (inactive) | 1.02 (inactive) | 0.991 (inactive) | 0.993 (inactive) | 1 (inactive)
CCCN(CCC)N=O [NDPA (N-nitrosodipropylamine)] | 0.977 | 0.974 | 0.99 | 0.958 | 1.01 (inactive) | 1.03 (inactive) | 1.06 (inactive) | 0.969 (inactive) | 0.982 (inactive) | 0.874 (inactive) | 1.01 (inactive) | 1.07 (inactive)
CCC(COC(=O)c1cc(OC)c(OC)c(OC)c1)(c1ccccc1)N(C)C (configuration not stated) [Trimebutine] | 0.842 | 0.979 | 0.999 | 0.868 | 0.944 (inactive) | 0.936 (inactive) | 1.06 (inactive) | 0.928 (inactive) | 1.01 (inactive) | 0.997 (inactive) | 1.01 (inactive) | 1.04 (inactive)
O=C(O)C(F)(F)C(F)(F)C(F)(F)C(F)(F)C(F)(F)C(F)(F)C(F)(F)F [PFOA (Perfluorooctanoic acid)] | 0.946 | 1.02 | 0.999 | 0.985 | 1.02 (inactive) | 0.979 (inactive) | 0.94 (inactive) | 1.03 (inactive) | 1 (inactive) | 1.02 (inactive) | 0.992 (inactive) | 0.878 (inactive)
CCCN(CCC)C(=O)SCc1ccccc1 | 1.02 | 1 | 1.03 | 0.973 | 1.04 (inactive) | 1.02 (inactive) | 0.923 (inactive) | 1.02 (inactive) | 1.01 (inactive) | 0.995 (inactive) | 0.993 (inactive) | 0.897 (inactive)
Cc1cc(C(C#N)c2ccc(Cl)cc2)c(Cl)cc1NC(=O)c1cc(I)cc(I)c1O (configuration not stated) [Closantel] | 0.0125 | 1.08 | 1.03 | 0.185 | 0.981 (inactive) | 0.0178 (active) | 0.121 (active) | 1.19 (inactive) | 0.984 (inactive) | 1.32 (active) | 1.05 (inactive) | 0.13 (active)
COCC(=O)N(c1c(C)cccc1C)[C@H](C)C(=O)OC | 0.945 | 1.01 | 1.03 | 0.974 | 1 (inactive) | 1.01 (inactive) | 1.02 (inactive) | 1.02 (inactive) | 0.996 (inactive) | 0.99 (inactive) | 1.01 (inactive) | 1.05 (inactive)
C[C@]12CC[C@@H]3c4ccc(OC(=O)N(CCCl)CCCl)cc4CC[C@H]3[C@@H]1CC[C@@H]2O [Estramustine] | 0.804 | 0.998 | 0.983 | 1.24 | 0.899 (inactive) | 0.616 (active) | 0.949 (inactive) | 1.01 (inactive) | 1.01 (inactive) | 1.05 (inactive) | 1.04 (inactive) | 0.928 (inactive)
C[C@]12C=CC(=O)C=C1CC[C@@H]1[C@@H]2CC[C@@]2(C)[C@H]1CC[C@]2(C)O [Methandrostenolone] | 1.01 | 0.989 | 1 | 0.931 | 0.999 (inactive) | 0.98 (inactive) | 1.03 (inactive) | 1.01 (inactive) | 0.995 (inactive) | 1.01 (inactive) | 0.991 (inactive) | 1.02 (inactive)
Clc1ccc(C(c2ccc(Cl)cc2)C(Cl)(Cl)Cl)cc1 | 0.984 | 0.974 | 0.996 | 1.12 | 1.03 (inactive) | 1.02 (inactive) | 0.962 (inactive) | 1.06 (inactive) | 1.02 (inactive) | 0.957 (inactive) | 1 (inactive) | 0.914 (inactive)
C=C[C@H]1CN2CC[C@H]1C[C@H]2[C@H](OC(=O)OCC)c1ccnc2ccc(OC)cc12 [Quinine ethyl carbonate] | 1.08 | 1.01 | 1.01 | 0.915 | 0.967 (inactive) | 1.01 (inactive) | 0.955 (inactive) | 1.03 (inactive) | 0.985 (inactive) | 1.01 (inactive) | 0.993 (inactive) | 1.03 (inactive)
CCN(C(C)=O)c1cccc(-c2ccnc3c(C#N)cnn23)c1 [Zaleplon] | 1.07 | 0.995 | 1.05 | 1.05 | 0.987 (inactive) | 0.972 (inactive) | 1.02 (inactive) | 1.03 (inactive) | 0.992 (inactive) | 1.02 (inactive) | 1.01 (inactive) | 1.04 (inactive)
Nc1c([N+](=O)[O-])ccc(Oc2ccccc2)c1Cl | 0.859 | 0.991 | 0.998 | 1.03 | 0.974 (inactive) | 1.02 (inactive) | 1.01 (inactive) | 0.973 (inactive) | 1.01 (inactive) | 1.04 (inactive) | 1.01 (inactive) | 0.982 (inactive)
CCC(C)(c1ccc(O)cc1)c1ccc(O)cc1 [Bisphenol B] | 1.05 | 1.04 | 0.977 | 1.02 | 1.06 (inactive) | 1.04 (inactive) | 0.962 (inactive) | 0.976 (inactive) | 0.994 (inactive) | 1 (inactive) | 0.98 (inactive) | 0.974 (inactive)
c1cc2ccc3cccc4ccc(c1)c2c34 [Pyrene] | 1.01 | 0.96 | 0.997 | 0.936 | 0.993 (inactive) | 0.953 (inactive) | 1.03 (inactive) | 1.01 (inactive) | 1.05 (inactive) | 0.969 (inactive) | 1.03 (inactive) | 1 (inactive)
C[C@]12CC[C@H]3[C@@H](CCC4=CC(=O)CC[C@@H]43)[C@@H]1CC[C@@H]2O [Nandrolone] | 1.11 | 1.06 | 1.02 | 1.01 | 0.993 (inactive) | 1.01 (inactive) | 1.02 (inactive) | 1.04 (inactive) | 1 (inactive) | 1 (inactive) | 0.999 (inactive) | 1.03 (inactive)
CC1COC(Cn2cncn2)(c2ccc(Oc3ccc(Cl)cc3)cc2Cl)O1 (configuration not stated) | 1.16 | 1.02 | 1.01 | 1.13 | 1.01 (inactive) | 0.964 (inactive) | 0.934 (inactive) | 1.02 (inactive) | 0.996 (inactive) | 0.995 (inactive) | 0.995 (inactive) | 0.954 (inactive)
C=CC[C@]1(O)CC[C@H]2[C@@H]3CCC4=CC(=O)CCC4=C3C=C[C@@]21C [Altrenogest] | 0.998 | 0.987 | 1.05 | 0.827 | 0.926 (inactive) | 1.02 (inactive) | 1 (inactive) | 1.09 (inactive) | 1.01 (inactive) | 1.42 (inactive) | 1.01 (inactive) | 0.978 (inactive)
C[C@]12Cc3c[nH]nc3C[C@@H]1CC[C@@H]1[C@@H]2CC[C@@]2(C)[C@H]1CC[C@]2(C)O [Stanozolol] | 1.18 | 0.985 | 1.1 | 1.05 | 0.911 (inactive) | 0.973 (inactive) | 0.976 (inactive) | 0.981 (inactive) | 0.99 (inactive) | 0.959 (inactive) | 1.02 (inactive) | 1 (inactive)
COP(=S)(OC)SCN1C(=O)c2ccccc2C1=O | 1.02 | 1.08 | 1.05 | 0.965 | 0.945 (inactive) | 1.03 (inactive) | 1.01 (inactive) | 1.01 (inactive) | 1.01 (inactive) | 0.997 (inactive) | 1.01 (inactive) | 1 (inactive)
C=C1C[C@@H]2[C@H](CC[C@]3(C)C(=O)CC[C@@H]23)[C@@]2(C)C=CC(=O)C=C12 [Exemestane] | 0.934 | 1 | 1.03 | 1.07 | 0.984 (inactive) | 1.07 (inactive) | 1.03 (inactive) | 1.05 (inactive) | 0.981 (inactive) | 0.996 (inactive) | 1 (inactive) | 1.02 (inactive)
O=C(Nc1ccc(F)cc1F)c1cccnc1Oc1cccc(C(F)(F)F)c1 | 0.931 | 1.02 | 1.03 | 0.965 | 1.01 (inactive) | 0.987 (inactive) | 0.983 (inactive) | 1.01 (inactive) | 0.995 (inactive) | 1.03 (inactive) | 0.993 (inactive) | 0.987 (inactive)
C[C@]12CC[C@H](O)C[C@H]1CC[C@@H]1[C@@H]2C[C@@H](O)[C@]2(C)[C@@H](C3=CC(=O)OC3)CC[C@]12O [Digoxigenin] | 0.957 | 1.07 | 1.03 | 0.974 | 0.938 (inactive) | 1.04 (inactive) | 1.12 (inactive) | 1.04 (inactive) | 0.964 (inactive) | 1.01 (inactive) | 1.01 (inactive) | 1.12 (inactive)
CNC(=O)Oc1ccc2c(c1)[C@]1(C)CCN(C)[C@@H]1N2C [Eserine hemisulfate salt] | 1.02 | 1.06 | 0.988 | 1.05 | 1.04 (inactive) | 1.02 (inactive) | 1.03 (inactive) | 1.06 (inactive) | 0.996 (inactive) | 0.999 (inactive) | 0.975 (inactive) | 1.05 (inactive)
CCN(C)C(=O)Oc1cccc([C@H](C)N(C)C)c1 [Rivastigmine] | 0.985 | 1.03 | 1.02 | 1.05 | 0.987 (inactive) | 1.18 (inactive) | 1.13 (inactive) | 0.958 (inactive) | 0.993 (inactive) | 0.937 (inactive) | 1.03 (inactive) | 1.18 (inactive)
